What all share (assay): PBM; 200 nM protein, PBS
Common to all, as to conditions: dsDNA, one strand shown

Test [1] concerns the target CRX (Homo sapiens, UniProt O43186 26-111).
The target in test [2] is CRX (Homo sapiens, UniProt O43186 26-111, E42D).
The target of test [3] is CRX (Homo sapiens, UniProt O43186 26-111, R41L).
Test [4] addresses HOXB6 (Homo sapiens, UniProt P17509 132-218).
The target in test [5] is PITX2 (Homo sapiens, UniProt Q99697 72-157).
Test [6] concerns the target T1, NKX2-4 (Homo sapiens, UniProt Q9H2Z4 175-261, P217L).
T1 sequence: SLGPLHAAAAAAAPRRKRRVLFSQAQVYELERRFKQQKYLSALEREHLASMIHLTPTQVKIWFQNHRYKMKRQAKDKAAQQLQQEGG

Test [7] addresses T2, VENTX (Homo sapiens, UniProt O95231 78-163, R121Q).
T2 sequence: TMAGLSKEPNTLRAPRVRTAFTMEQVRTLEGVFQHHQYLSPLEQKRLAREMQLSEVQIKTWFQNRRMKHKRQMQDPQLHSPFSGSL

In test [8] the target is HOXB9 (Homo sapiens, UniProt P17482 171-250, T197M).
Sequence of HOXB9 (Homo sapiens, UniProt P17482 171-250, T197M) (P17482 171-250 T197M): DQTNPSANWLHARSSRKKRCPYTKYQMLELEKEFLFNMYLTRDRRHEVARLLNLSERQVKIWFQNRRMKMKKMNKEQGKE
Test [9] has as its target T3, VENTX (Homo sapiens, UniProt O95231 78-163).
T3 sequence: T2 sequence with Q44R

Test [10] deals with T4, NKX2-4 (Homo sapiens, UniProt Q9H2Z4 175-261, T231S).
T4 sequence: T1 sequence with L43P, T57S

Test [11] has as its target T5, VENTX (Homo sapiens, UniProt O95231 78-163, Y115F).
T5 sequence: T2 sequence with Y38F, Q44R

For test [12], the target named is T6, NKX2-4 (Homo sapiens, UniProt Q9H2Z4 175-261).
T6 sequence: T1 sequence with L43P

The target in test [13] is HOXB9 (Homo sapiens, UniProt P17482 171-250).
Sequence of HOXB9 (Homo sapiens, UniProt P17482 171-250) (P17482 171-250): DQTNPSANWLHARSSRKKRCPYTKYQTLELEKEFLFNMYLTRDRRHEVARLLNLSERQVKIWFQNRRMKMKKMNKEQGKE
The target of test [14] is T7, NKX2-4 (Homo sapiens, UniProt Q9H2Z4 175-261, R246Q).
T7 sequence: T1 sequence with L43P, R72Q

In test [15] the target is HOXB9 (Homo sapiens, UniProt P17482 171-250, R186Q).
Sequence of HOXB9 (Homo sapiens, UniProt P17482 171-250, R186Q) (P17482 171-250 R186Q): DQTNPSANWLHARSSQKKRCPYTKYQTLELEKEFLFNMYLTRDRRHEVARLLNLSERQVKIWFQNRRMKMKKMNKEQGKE
Test [16] addresses HOXA4 (Homo sapiens, UniProt Q00056 201-287, W262R).
The target in test [17] is HOXA4 (Homo sapiens, UniProt Q00056 201-287, R217L).
Sequence of HOXA4 (Homo sapiens, UniProt Q00056 201-287, R217L) (Q00056 201-287 R217L): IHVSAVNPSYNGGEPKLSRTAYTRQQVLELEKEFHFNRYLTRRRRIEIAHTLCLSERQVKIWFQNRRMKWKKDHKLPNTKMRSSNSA
In test [18] the target is HOXA4 (Homo sapiens, UniProt Q00056 201-287).
Sequence of HOXA4 (Homo sapiens, UniProt Q00056 201-287) (Q00056 201-287): as the sequence (Q00056 201-287 R217L) above, with L17R counted along it
For test [19], the target named is HOXA4 (Homo sapiens, UniProt Q00056 201-287, W262F).
Sequence of HOXA4 (Homo sapiens, UniProt Q00056 201-287, W262F) (Q00056 201-287 W262F): as the sequence (Q00056 201-287 R217L) above, with L17R, W62F counted along it
Test [20] concerns the target HOXD13 (Homo sapiens, UniProt P35453 263-343, T313R).
The target in test [21] is HOXD13 (Homo sapiens, UniProt P35453 263-343).
Sequence of HOXD13 (Homo sapiens, UniProt P35453 263-343) (P35453 263-343): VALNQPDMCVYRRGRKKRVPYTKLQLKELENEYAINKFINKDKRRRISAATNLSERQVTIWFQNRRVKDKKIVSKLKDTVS
The target of test [22] is HOXD13 (Homo sapiens, UniProt P35453 263-343, T313A).
Sequence of HOXD13 (Homo sapiens, UniProt P35453 263-343, T313A) (P35453 263-343 T313A): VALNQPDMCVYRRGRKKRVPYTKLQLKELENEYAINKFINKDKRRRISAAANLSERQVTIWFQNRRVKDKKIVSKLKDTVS
Test [23] concerns the target NKX2-5 (Homo sapiens, UniProt P52952 125-210).

Substitutions are numbered along the chain they refer to.

The record followed here is paper PMC11006913.

Sequence of CRX (Homo sapiens, UniProt O43186 26-111, R41L) (O43186 26-111 R41L): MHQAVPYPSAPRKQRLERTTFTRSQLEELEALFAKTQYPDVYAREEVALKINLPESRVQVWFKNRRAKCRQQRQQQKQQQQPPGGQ
Sequence of CRX (Homo sapiens, UniProt O43186 26-111) (O43186 26-111): as the sequence (O43186 26-111 R41L) above, with L16R counted along it
Sequence of CRX (Homo sapiens, UniProt O43186 26-111, E42D) (O43186 26-111 E42D): as the sequence (O43186 26-111 R41L) above, with L16R, E17D counted along it
Sequence of NKX2-5 (P52952 125-210): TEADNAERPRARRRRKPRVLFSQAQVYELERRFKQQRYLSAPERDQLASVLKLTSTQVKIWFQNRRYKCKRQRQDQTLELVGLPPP
Sequence of HOXB6 (P17509 132-218): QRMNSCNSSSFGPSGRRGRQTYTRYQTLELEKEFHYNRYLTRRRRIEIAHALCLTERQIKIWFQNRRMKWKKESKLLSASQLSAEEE
Sequence of HOXD13 (Homo sapiens, UniProt P35453 263-343, T313R) (P35453 263-343 T313R): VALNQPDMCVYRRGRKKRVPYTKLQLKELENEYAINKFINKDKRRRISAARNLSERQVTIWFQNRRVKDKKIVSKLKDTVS
Sequence of HOXA4 (Homo sapiens, UniProt Q00056 201-287, W262R) (Q00056 201-287 W262R): as the sequence (Q00056 201-287 R217L) above, with L17R, W62R counted along it

For the sequence CCTCGCCC, the binding signal is 8.43 upbm affinity estimate (log intensity, higher = more binding, comparable within an allelic series) in [1]; 8.52 upbm affinity estimate (log intensity, higher = more binding, comparable within an allelic series) in test [2]; 8.44 upbm affinity estimate (log intensity, higher = more binding, comparable within an allelic series) in [3].

Turning to TAATCCAA, the binding signal was 13 upbm affinity estimate (log intensity, higher = more binding, comparable within an allelic series) in test [1]; 13 upbm affinity estimate (log intensity, higher = more binding, comparable within an allelic series) in test [2]; 12.8 upbm affinity estimate (log intensity, higher = more binding, comparable within an allelic series) in [3].

Regarding ATTTAAGA, the binding signal in [1] is 11.1 upbm affinity estimate (log intensity, higher = more binding, comparable within an allelic series); in test [2] it was 10.8 upbm affinity estimate (log intensity, higher = more binding, comparable within an allelic series); in test [3] it was 10.4 upbm affinity estimate (log intensity, higher = more binding, comparable within an allelic series).

Take CACGGCGA: the binding signal in test [1] was 8.27 upbm affinity estimate (log intensity, higher = more binding, comparable within an allelic series); in test [2], 8.25 upbm affinity estimate (log intensity, higher = more binding, comparable within an allelic series); in test [3], 8.27 upbm affinity estimate (log intensity, higher = more binding, comparable within an allelic series).

GGTCGAAC: the binding signal is 8.09 upbm affinity estimate (log intensity, higher = more binding, comparable within an allelic series) in test [1]; 8.11 upbm affinity estimate (log intensity, higher = more binding, comparable within an allelic series) in test [2]; 8.1 upbm affinity estimate (log intensity, higher = more binding, comparable within an allelic series) in test [3].

As to CACCAGGC, the binding signal in test [1] is 8.58 upbm affinity estimate (log intensity, higher = more binding, comparable within an allelic series); in [2] it was 8.49 upbm affinity estimate (log intensity, higher = more binding, comparable within an allelic series); in test [3], 8.39 upbm affinity estimate (log intensity, higher = more binding, comparable within an allelic series).

For AGAGAGAC, the binding signal was 8.36 upbm affinity estimate (log intensity, higher = more binding, comparable within an allelic series) in test [1]; 8.46 upbm affinity estimate (log intensity, higher = more binding, comparable within an allelic series) in test [2]; 8.33 upbm affinity estimate (log intensity, higher = more binding, comparable within an allelic series) in test [3].

Consider GGAGACCC, for which the binding signal was 8.12 upbm affinity estimate (log intensity, higher = more binding, comparable within an allelic series) in test [1]; 8.25 upbm affinity estimate (log intensity, higher = more binding, comparable within an allelic series) in test [2]; 8.36 upbm affinity estimate (log intensity, higher = more binding, comparable within an allelic series) in test [3].

AATCACTA: the binding signal in [1] is 10.3 upbm affinity estimate (log intensity, higher = more binding, comparable within an allelic series); in test [2] it was 10.2 upbm affinity estimate (log intensity, higher = more binding, comparable within an allelic series); in test [3] it was 9.96 upbm affinity estimate (log intensity, higher = more binding, comparable within an allelic series).

On to GCGTGACC, for which the binding signal was 8.46 upbm affinity estimate (log intensity, higher = more binding, comparable within an allelic series) in test [1]; 8.49 upbm affinity estimate (log intensity, higher = more binding, comparable within an allelic series) in test [2]; 8.39 upbm affinity estimate (log intensity, higher = more binding, comparable within an allelic series) in test [3].

Take AATAATCT: the binding signal was 12.7 upbm affinity estimate (log intensity, higher = more binding, comparable within an allelic series) in [1]; 12.7 upbm affinity estimate (log intensity, higher = more binding, comparable within an allelic series) in test [2]; 12.6 upbm affinity estimate (log intensity, higher = more binding, comparable within an allelic series) in test [3].

With ATAATATC, the binding signal is 11.2 upbm affinity estimate (log intensity, higher = more binding, comparable within an allelic series) in [1]; 10.9 upbm affinity estimate (log intensity, higher = more binding, comparable within an allelic series) in test [2]; 10.8 upbm affinity estimate (log intensity, higher = more binding, comparable within an allelic series) in [3]; 10.8 upbm affinity estimate (log intensity, higher = more binding, comparable within an allelic series) in [4].

In the case of CGCTAATC, the binding signal was 12.8 upbm affinity estimate (log intensity, higher = more binding, comparable within an allelic series) in test [1]; 12.2 upbm affinity estimate (log intensity, higher = more binding, comparable within an allelic series) in [5]; 12.3 upbm affinity estimate (log intensity, higher = more binding, comparable within an allelic series) in test [3].

Turning to AGAATCCC, the binding signal in test [1] is 10.2 upbm affinity estimate (log intensity, higher = more binding, comparable within an allelic series); in test [2], 10 upbm affinity estimate (log intensity, higher = more binding, comparable within an allelic series); in [3] it was 10.1 upbm affinity estimate (log intensity, higher = more binding, comparable within an allelic series).

Consider GAAATCCA, for which the binding signal in [1] is 10.7 upbm affinity estimate (log intensity, higher = more binding, comparable within an allelic series); in [2] it was 10.4 upbm affinity estimate (log intensity, higher = more binding, comparable within an allelic series); in [3], 10.6 upbm affinity estimate (log intensity, higher = more binding, comparable within an allelic series).

Take GCCAATCC: the binding signal in test [1] was 10.4 upbm affinity estimate (log intensity, higher = more binding, comparable within an allelic series); in test [2], 10.3 upbm affinity estimate (log intensity, higher = more binding, comparable within an allelic series); in [3], 10.1 upbm affinity estimate (log intensity, higher = more binding, comparable within an allelic series).

Turning to CACCGCGG, the binding signal in test [6] is 9.48 upbm affinity estimate (log intensity, higher = more binding, comparable within an allelic series); in test [7] it was 8.21 upbm affinity estimate (log intensity, higher = more binding, comparable within an allelic series); in test [8] it was 8.56 upbm affinity estimate (log intensity, higher = more binding, comparable within an allelic series); in test [9], 8.03 upbm affinity estimate (log intensity, higher = more binding, comparable within an allelic series); in [10], 9.5 upbm affinity estimate (log intensity, higher = more binding, comparable within an allelic series); in test [11], 8.12 upbm affinity estimate (log intensity, higher = more binding, comparable within an allelic series). The binding signal in test [12] is 9.48 upbm affinity estimate (log intensity, higher = more binding, comparable within an allelic series); in [13], 8.55 upbm affinity estimate (log intensity, higher = more binding, comparable within an allelic series); in test [14], 9.54 upbm affinity estimate (log intensity, higher = more binding, comparable within an allelic series); in test [15], 8.55 upbm affinity estimate (log intensity, higher = more binding, comparable within an allelic series).

In the case of CTGGGGGC, the binding signal in test [6] is 9.39 upbm affinity estimate (log intensity, higher = more binding, comparable within an allelic series); in [8], 8.38 upbm affinity estimate (log intensity, higher = more binding, comparable within an allelic series); in [10], 9.45 upbm affinity estimate (log intensity, higher = more binding, comparable within an allelic series); in test [12] it was 9.5 upbm affinity estimate (log intensity, higher = more binding, comparable within an allelic series); in test [13] it was 8.3 upbm affinity estimate (log intensity, higher = more binding, comparable within an allelic series); in test [14], 9.37 upbm affinity estimate (log intensity, higher = more binding, comparable within an allelic series). In addition, the binding signal in test [15] is 8.44 upbm affinity estimate (log intensity, higher = more binding, comparable within an allelic series).

Regarding GACCGAAC, the binding signal in [1] is 7.97 upbm affinity estimate (log intensity, higher = more binding, comparable within an allelic series); in test [2] it was 8.09 upbm affinity estimate (log intensity, higher = more binding, comparable within an allelic series); in test [3], 8.18 upbm affinity estimate (log intensity, higher = more binding, comparable within an allelic series).

On to AGGCTTAA, for which the binding signal in test [1] was 12.8 upbm affinity estimate (log intensity, higher = more binding, comparable within an allelic series); in [3], 12.1 upbm affinity estimate (log intensity, higher = more binding, comparable within an allelic series).

For the sequence GCAGATCA, the binding signal in test [1] was 10.3 upbm affinity estimate (log intensity, higher = more binding, comparable within an allelic series); in test [2] it was 10 upbm affinity estimate (log intensity, higher = more binding, comparable within an allelic series); in test [3] it was 9.94 upbm affinity estimate (log intensity, higher = more binding, comparable within an allelic series).

As for CAGTCCCG, the binding signal in test [6] was 9.58 upbm affinity estimate (log intensity, higher = more binding, comparable within an allelic series); in [16], 9.96 upbm affinity estimate (log intensity, higher = more binding, comparable within an allelic series); in [10] it was 9.49 upbm affinity estimate (log intensity, higher = more binding, comparable within an allelic series); in test [12], 9.67 upbm affinity estimate (log intensity, higher = more binding, comparable within an allelic series); in test [17], 9.95 upbm affinity estimate (log intensity, higher = more binding, comparable within an allelic series); in [18], 9.91 upbm affinity estimate (log intensity, higher = more binding, comparable within an allelic series). The binding signal in [14] was 9.57 upbm affinity estimate (log intensity, higher = more binding, comparable within an allelic series); in test [19] it was 10 upbm affinity estimate (log intensity, higher = more binding, comparable within an allelic series).

As for CTGGTCGA, the binding signal in test [1] is 8.44 upbm affinity estimate (log intensity, higher = more binding, comparable within an allelic series); in test [2], 8.35 upbm affinity estimate (log intensity, higher = more binding, comparable within an allelic series); in test [3], 8.29 upbm affinity estimate (log intensity, higher = more binding, comparable within an allelic series).

In the case of GCGCCGCC, the binding signal is 9.93 upbm affinity estimate (log intensity, higher = more binding, comparable within an allelic series) in test [6]; 8.49 upbm affinity estimate (log intensity, higher = more binding, comparable within an allelic series) in test [8]; 9.45 upbm affinity estimate (log intensity, higher = more binding, comparable within an allelic series) in test [10]; 9.72 upbm affinity estimate (log intensity, higher = more binding, comparable within an allelic series) in test [12]; 8.66 upbm affinity estimate (log intensity, higher = more binding, comparable within an allelic series) in test [13]; 9.49 upbm affinity estimate (log intensity, higher = more binding, comparable within an allelic series) in [20]. For the same sequence, the binding signal is 9.76 upbm affinity estimate (log intensity, higher = more binding, comparable within an allelic series) in [21]; 9.62 upbm affinity estimate (log intensity, higher = more binding, comparable within an allelic series) in test [14]; 9.79 upbm affinity estimate (log intensity, higher = more binding, comparable within an allelic series) in [22]; 8.63 upbm affinity estimate (log intensity, higher = more binding, comparable within an allelic series) in test [15].

As for CGACGGAC, the binding signal is 8.32 upbm affinity estimate (log intensity, higher = more binding, comparable within an allelic series) in test [1]; 8.15 upbm affinity estimate (log intensity, higher = more binding, comparable within an allelic series) in test [2]; 8.24 upbm affinity estimate (log intensity, higher = more binding, comparable within an allelic series) in test [3].

With GGTGCTTA, the binding signal in test [1] is 11 upbm affinity estimate (log intensity, higher = more binding, comparable within an allelic series); in test [2], 10.9 upbm affinity estimate (log intensity, higher = more binding, comparable within an allelic series); in [3], 10.4 upbm affinity estimate (log intensity, higher = more binding, comparable within an allelic series); in [23], 10.4 upbm affinity estimate (log intensity, higher = more binding, comparable within an allelic series).

Take ACACTACC: the binding signal in test [1] was 8.32 upbm affinity estimate (log intensity, higher = more binding, comparable within an allelic series); in test [2] it was 8.19 upbm affinity estimate (log intensity, higher = more binding, comparable within an allelic series); in [3], 8.34 upbm affinity estimate (log intensity, higher = more binding, comparable within an allelic series).

Regarding AAGTAATA, the binding signal in test [1] was 10.4 upbm affinity estimate (log intensity, higher = more binding, comparable within an allelic series); in test [2], 10.3 upbm affinity estimate (log intensity, higher = more binding, comparable within an allelic series); in test [3], 10.1 upbm affinity estimate (log intensity, higher = more binding, comparable within an allelic series).
